Where “and” joins values, the source holds several entries; their conditions need not be identical. Equal values may be shown once. ± gives the standard deviation of the averaged measurements. In all, about 1,600 compounds were measured (“normalized intracellular growth (luminescence, IQM-normalized) in RAW264.7 macrophages”: median about 1, lowest 2% from about 0.43 on). This excerpt belongs to a sample that is enriched for the lowest values.

The test system of the assay is Salmonella enterica serovar Typhimurium SL1344. The assay is described as follows: normalized intracellular growth (luminescence, IQM-normalized) in RAW264.7 macrophages (fraction of plate interquartile mean); higher = more bacterial growth (less inhibition). The conditions noted are these: 10 µM.

For `Nc1nc(F)nc2c1ncn2[C@@H]1O[C@H](COP(=O)(O)O)[C@@H](O)[C@@H]1O`, the normalized intracellular growth runs as follows: (time point: T3 (3 h)) 0.982 ± 0.061; (time point: Tfinal (~6 h)) 1.16 ± 0.13.

For `CC1CCc2c(N3CCC(O)CC3)c(F)cc3c(=O)c(C(=O)O)cn1c23` (stereo unspecified), the normalized intracellular growth amounted to 0.894 ± 0.051 (time point: T3 (3 h)) and 0.0538 ± 0.029 (time point: Tfinal (~6 h)).

Consider `CC(=O)Nc1ccc(S(=O)(=O)c2ccc(NC(C)=O)cc2)cc1`, for which the normalized intracellular growth came to 1.01 ± 0.04 (time point: T3 (3 h)) and 0.912 ± 0.062 (time point: Tfinal (~6 h)).

As for `CC1=CC(=O)NS(=O)(=O)O1`, the normalized intracellular growth is, setting by setting: (time point: T3 (3 h)) 1.06 ± 0.077; (time point: Tfinal (~6 h)) 1.04 ± 0.089.

On to `CCCCCCCCCCOc1cc2c(O)c(C(=O)OCC)cnc2cc1OCC`, for which the normalized intracellular growth runs as follows: (time point: T3 (3 h)) 0.942 ± 0.08; (time point: Tfinal (~6 h)) 0.973 ± 0.13.

As to `O=C1OC2(c3ccc(O)cc3Oc3cc(O)ccc32)c2ccccc21`, the normalized intracellular growth by setting is: (time point: T3 (3 h)) 1.02 ± 0.069; (time point: Tfinal (~6 h)) 0.891 ± 0.079.

`O=C(NCCCN1CCOCC1)c1ccc(Cl)cc1`: the normalized intracellular growth came to 1.25 ± 0.11 (time point: T3 (3 h)) and 1.35 ± 0.15 (time point: Tfinal (~6 h)).

As for `CCCCCCCC/C=C\CCCCCCCC(=O)O.NCCO`, the normalized intracellular growth came out at 1.05 ± 0.035 (time point: T3 (3 h)) and 1.09 ± 0.041 (time point: Tfinal (~6 h)).

`C[C@H]1COc2c(N3CCN(C)CC3)c(F)cc3c(=O)c(C(=O)O)cn1c23`: the normalized intracellular growth was found to be 1.245 ± 0.0094 (time point: T3 (3 h)) and 0.00765 ± 0.001 (time point: Tfinal (~6 h)).

`C[C@@H]1C[C@H]2[C@@H]3CCC4=CC(=O)C=C[C@]4(C)[C@@]3(F)[C@@H](O)C[C@]2(C)[C@@]1(O)C(=O)CO`: the normalized intracellular growth turned out to be 1 ± 0.062 (time point: T3 (3 h)) and 0.99 ± 0.075 (time point: Tfinal (~6 h)).

`CN1CCN(c2c(F)cc3c(=O)c(C(=O)O)cn4c3c2SCC4)CC1`: the normalized intracellular growth is, setting by setting: (time point: T3 (3 h)) 0.982 ± 0.061; (time point: Tfinal (~6 h)) 0.095 ± 0.094.

In turn, `CC1(C)S[C@@H]2[C@H](N3C(=O)[C@@H](c4ccccc4)NC3(C)C)C(=O)N2[C@H]1C(=O)O` came in with a normalized intracellular growth (time point: T3 (3 h)) of 1 ± 0.031 and a normalized intracellular growth (time point: Tfinal (~6 h)) of 0.974 ± 0.056.

As to `NC[C@@H]1CC[C@@H](N)[C@@H](O[C@H]2[C@H](O)[C@@H](O[C@H]3O[C@H](CO)[C@@H](O)[C@H](N)[C@H]3O)[C@H](N)C[C@@H]2N)O1`, the normalized intracellular growth (time point: T3 (3 h)) turned out to be 1.04 ± 0.023 and the normalized intracellular growth (time point: Tfinal (~6 h)) came out at 0.976 ± 0.13.

Turning to `N[C@H]1C(O)O[C@H](CO)[C@@H](O)[C@@H]1O` (stereo partly specified), the normalized intracellular growth came out at 0.967 ± 0.045 (time point: T3 (3 h)) and 0.999 ± 0.058 (time point: Tfinal (~6 h)).

Turning to `NCCCC(=O)O` [gamma-AMINOBUTYRIC ACID], the normalized intracellular growth runs as follows: (time point: T3 (3 h)) 0.9762 ± 0.0094; (time point: Tfinal (~6 h)) 1.05 ± 0.096.

Regarding `CN1CCN(c2cc3c(cc2F)c(=O)c(C(=O)O)cn3-c2ccc(F)cc2)CC1`, the normalized intracellular growth worked out at 0.634 ± 0.14 (time point: T3 (3 h)) and 0.982 ± 0.093 (time point: Tfinal (~6 h)).

As to `Nc1ncn([C@@H]2O[C@H](CO)[C@@H](O)[C@H]2O)c(=O)n1`, the normalized intracellular growth amounted to 0.951 ± 0.029 (time point: T3 (3 h)) and 0.154 ± 0.087 (time point: Tfinal (~6 h)).

Take `O=C1/C(=C/c2cccs2)CCC/C1=C\c1cccs1`: the normalized intracellular growth runs as follows: (time point: T3 (3 h)) 0.973 ± 0.059; (time point: Tfinal (~6 h)) 1.06 ± 0.036.

For `CC(C(=O)O)c1ccc(CC2CCCC2=O)cc1` (stereo unspecified), the normalized intracellular growth by setting is: (time point: T3 (3 h)) 1.05 ± 0.055; (time point: Tfinal (~6 h)) 1.06 ± 0.064.

Take `O=C(N[C@H](CO)[C@H](O)c1ccc([N+](=O)[O-])cc1)C(Cl)Cl`: the normalized intracellular growth reads like this: (time point: T3 (3 h)) 0.927 ± 0.049; (time point: Tfinal (~6 h)) 0.163 ± 0.022.

`O=c1[nH]cnc2c1ncn2[C@@H]1O[C@H](CO)[C@@H](O)[C@H]1O`: the normalized intracellular growth was determined as 0.917 ± 0.048 (time point: T3 (3 h)) and 0.976 ± 0.13 (time point: Tfinal (~6 h)).

`CCCc1nc(C)c2c(O)nc(-c3cc(S(=O)(=O)N4CCN(CC)CC4)ccc3OCC)nn12`: the normalized intracellular growth by setting is: (time point: T3 (3 h)) 0.997 ± 0.027; (time point: Tfinal (~6 h)) 0.899 ± 0.1.

Take `Cc1cc(C(C)(C)C)c(O)c(C(C)(C)C)c1`: the normalized intracellular growth was determined as 1.06 ± 0.046 (time point: T3 (3 h)) and 0.834 ± 0.12 (time point: Tfinal (~6 h)).

On to `CCCCc1nc(Cl)c(CO)n1Cc1ccc(-c2ccccc2-c2nnn[nH]2)cc1`, for which the normalized intracellular growth (time point: T3 (3 h)) is 0.909 ± 0.056 and the normalized intracellular growth (time point: Tfinal (~6 h)) was 0.215 ± 0.0058.

For `Nc1nc(=O)[nH]cc1F`, the normalized intracellular growth reads like this: (time point: T3 (3 h)) 1.07 ± 0.058; (time point: Tfinal (~6 h)) 1.28 ± 0.1.

As to `CCCCC(CC)COc1ccc(-c2nc(-c3ccc(OC)cc3)nc(-c3ccc(OCC(CC)CCCC)cc3O)n2)c(O)c1` (stereo unspecified), the normalized intracellular growth is, setting by setting: (time point: T3 (3 h)) 1.02 ± 0.065; (time point: Tfinal (~6 h)) 1.1 ± 0.17.

`CN(C)CC[C@@H](c1ccc(Cl)cc1)c1ccccn1`: the normalized intracellular growth reads like this: (time point: T3 (3 h)) 1 and 1.05; (time point: Tfinal (~6 h)) 1.01 and 0.736.

With `CCCCCCCCCCCCCCCC(=O)OC[C@@H](NC(=O)C(Cl)Cl)[C@H](O)c1ccc([N+](=O)[O-])cc1`, the normalized intracellular growth (time point: T3 (3 h)) is 1.04 ± 0.037 and the normalized intracellular growth (time point: Tfinal (~6 h)) was 0.822 ± 0.14.

As for `Cc1ccc(S(=O)(=O)NCl)cc1`, the normalized intracellular growth (time point: T3 (3 h)) came to 0.946 ± 0.021 and the normalized intracellular growth (time point: Tfinal (~6 h)) turned out to be 0.902 ± 0.052.

`Nc1ccn([C@@H]2O[C@H](CO)[C@@H](O)[C@@H]2O)c(=O)n1`: the normalized intracellular growth runs as follows: (time point: T3 (3 h)) 0.9664 ± 0.0095; (time point: Tfinal (~6 h)) 0.997 ± 0.037.

For the molecule `CC[C@H]1OC(=O)[C@H](C)[C@@H](O[C@H]2C[C@@](C)(OC)[C@@H](O)[C@H](C)O2)[C@H](C)[C@@H](O[C@@H]2O[C@H](C)C[C@H](N(C)C)[C@H]2O)[C@](C)(OC)C[C@@H](C)C(=O)[C@H](C)[C@@H](O)[C@]1(C)O`, the normalized intracellular growth came out at 1.09 ± 0.015 (time point: T3 (3 h)) and 0.976 ± 0.071 (time point: Tfinal (~6 h)).

Regarding `C[C@]12CCC(=O)C=C1CC[C@@H]1[C@@H]2[C@@H](O)C[C@@]2(C)[C@H]1CC[C@]2(O)C(=O)COP(=O)(O)O`, the normalized intracellular growth came out at 0.9812 ± 0.0046 (time point: T3 (3 h)) and 0.999 ± 0.047 (time point: Tfinal (~6 h)).

On to `NCCCC(O)(P(=O)(O)O)P(=O)(O)O`, for which the normalized intracellular growth (time point: T3 (3 h)) was found to be 0.994 ± 0.083 and the normalized intracellular growth (time point: Tfinal (~6 h)) came out at 1.12 ± 0.14.

Turning to `C[N+](C)(C)CC(O)CC(=O)[O-]` (stereo unspecified), the normalized intracellular growth reads like this: (time point: T3 (3 h)) 0.978 ± 0.032; (time point: Tfinal (~6 h)) 0.91 ± 0.16.

The molecule `C[C@H]1[C@H](OC(=O)CCC(=O)O)O[C@@H]2O[C@@]3(C)CC[C@H]4[C@H](C)CC[C@@H]1[C@@]24OO3` came in with a normalized intracellular growth (time point: T3 (3 h)) of 0.899 ± 0.045 and a normalized intracellular growth (time point: Tfinal (~6 h)) of 0.869 ± 0.028.

In the case of `NCC(O)CC(=O)O` (stereo unspecified), the normalized intracellular growth by setting is: (time point: T3 (3 h)) 0.966 ± 0.067; (time point: Tfinal (~6 h)) 1.03 ± 0.12.

Turning to `CCCCCCOC(=O)NC(=N)c1ccc(NCc2nc3cc(C(=O)N(CCC(=O)OCC)c4ccccn4)ccc3n2C)cc1`, the normalized intracellular growth reads like this: (time point: T3 (3 h)) 1.02 ± 0.01; (time point: Tfinal (~6 h)) 0.97 ± 0.034.

Turning to `C=CCCCCCCCCC(=O)[O-].C=CCCCCCCCCC(=O)[O-].[Zn+2]`, the normalized intracellular growth was 1 ± 0.048 (time point: T3 (3 h)) and 0.832 ± 0.1 (time point: Tfinal (~6 h)).

Take `O=C1c2c(O)cc(CO)cc2C(OC2OC(CO)C(O)C(O)C2O)c2cccc(OC3OC(CO)C(O)C(O)C3O)c21` (stereo unspecified) [CASANTHRANOL [cascaroside A shown]]: the normalized intracellular growth runs as follows: (time point: T3 (3 h)) 0.997 ± 0.016; (time point: Tfinal (~6 h)) 0.857 ± 0.041.

For `O=C(CCCN1CCC(O)(c2ccc(Cl)cc2)CC1)c1ccc(F)cc1`, the normalized intracellular growth is, setting by setting: (time point: T3 (3 h)) 0.957 ± 0.056; (time point: Tfinal (~6 h)) 1 ± 0.085.

Regarding `CC(=O)OCC(=O)[C@@]1(O)[C@H](OC(C)=O)C[C@H]2[C@@H]3CCC4=CC(=O)C=C[C@]4(C)[C@@]3(F)[C@@H](O)C[C@@]21C`, the normalized intracellular growth came out at 0.823 ± 0.07 (time point: T3 (3 h)) and 1.2 ± 0.034 (time point: Tfinal (~6 h)).

Take `CN1CC(=O)NC1=N`: the normalized intracellular growth was 1.03 ± 0.02 (time point: T3 (3 h)) and 1.1 ± 0.1 (time point: Tfinal (~6 h)).

Take `CN(C)c1cnccn1`: the normalized intracellular growth is, setting by setting: (time point: T3 (3 h)) 0.967 ± 0.046; (time point: Tfinal (~6 h)) 0.904 ± 0.32.
